From paper PMC7862700, “An all-to-all approach to the identification of sequence-specific readers for epigenetic DNA modifications on cytosine” come the findings set out here.

Experiment in all cases: DAPPL (digital affinity profiling via proximity ligation, sequencing); 10 mM Tris-HCl pH 7.5, 50 mM NaCl, 1 mM DTT, 4% glycerol, room temperature, 30 min; GST-TFs on glutathione beads, 16-mer random dsDNA library, 0.1% formaldehyde crosslink after washing; high values mean tight binding
What all share (details): protein: recombinant; tags: N-terminal GST; dsDNA, one strand shown

The target of one assay is T1, ELK1 (Homo sapiens, UniProt P19419 1-428).
T1 sequence: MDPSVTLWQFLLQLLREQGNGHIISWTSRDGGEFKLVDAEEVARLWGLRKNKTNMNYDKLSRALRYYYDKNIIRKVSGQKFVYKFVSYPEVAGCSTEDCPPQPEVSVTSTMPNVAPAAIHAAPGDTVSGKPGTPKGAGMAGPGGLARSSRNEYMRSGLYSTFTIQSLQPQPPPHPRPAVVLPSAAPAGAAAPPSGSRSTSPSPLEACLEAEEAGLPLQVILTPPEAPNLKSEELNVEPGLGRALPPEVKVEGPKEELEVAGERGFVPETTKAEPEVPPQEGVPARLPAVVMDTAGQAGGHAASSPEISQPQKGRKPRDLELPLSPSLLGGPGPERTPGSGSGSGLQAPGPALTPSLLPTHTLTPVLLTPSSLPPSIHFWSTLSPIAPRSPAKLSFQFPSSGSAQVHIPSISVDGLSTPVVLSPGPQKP
The essentials:
(§1)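 The binding signal reported is, for every hexamer, its read frequency for a factor over its read frequency for the tag-only sample. Reads came from pools of yeast-expressed, GST-fused human transcription factors on glutathione beads, barcoded with DNA and mixed with that sample, which were incubated with 200 nmole of a random double-stranded 16-mer DNA library in Tris/NaCl/DTT/glycerol buffer at room temperature for 30 min. After washing, the pools were crosslinked with 0.1% formaldehyde, proximity-ligated with BsaI/T4 ligase for 1 h at 37 °C, PCR-amplified and sequenced on an Illumina NextSeq500.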

The target in another assay is T2, GABPA (Homo sapiens, UniProt Q06546 1-454).
T2 sequence: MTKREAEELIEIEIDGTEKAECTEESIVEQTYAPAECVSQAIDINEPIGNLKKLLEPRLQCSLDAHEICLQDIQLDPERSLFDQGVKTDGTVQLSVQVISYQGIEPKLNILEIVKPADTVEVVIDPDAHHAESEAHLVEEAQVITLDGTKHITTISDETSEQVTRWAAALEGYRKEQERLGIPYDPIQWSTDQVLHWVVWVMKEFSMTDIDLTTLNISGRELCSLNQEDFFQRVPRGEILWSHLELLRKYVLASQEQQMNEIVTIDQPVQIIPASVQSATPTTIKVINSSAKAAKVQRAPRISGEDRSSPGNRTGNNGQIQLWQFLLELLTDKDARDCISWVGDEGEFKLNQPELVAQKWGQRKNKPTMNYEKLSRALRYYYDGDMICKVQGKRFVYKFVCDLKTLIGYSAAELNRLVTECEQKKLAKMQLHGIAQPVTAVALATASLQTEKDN
The essentials:
as §1

For a further assay, the target named is ELF1 (Homo sapiens, UniProt P32519 1-619). The essentials:
as §1

For a further assay, the target named is T3, EHF (Homo sapiens, UniProt Q9NZC4 1-300).
T3 sequence: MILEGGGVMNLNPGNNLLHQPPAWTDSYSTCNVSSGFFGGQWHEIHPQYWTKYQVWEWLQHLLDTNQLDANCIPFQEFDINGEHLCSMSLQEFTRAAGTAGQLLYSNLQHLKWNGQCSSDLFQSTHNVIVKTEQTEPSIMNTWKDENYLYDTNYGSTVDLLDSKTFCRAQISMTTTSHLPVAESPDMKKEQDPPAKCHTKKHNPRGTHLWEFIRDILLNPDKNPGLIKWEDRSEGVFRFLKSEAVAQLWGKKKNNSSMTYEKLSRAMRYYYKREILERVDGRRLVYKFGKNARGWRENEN
The essentials: as §1

A further assay deals with SPIB (Homo sapiens, UniProt Q01892 1-262). The essentials: as §1
The next assay deals with ETV5 (Homo sapiens, UniProt P41161 1-510). The essentials: as §1
Another assay addresses ELF4 (Homo sapiens, UniProt Q99607 1-663). Summed up:
as §1

The target of the next assay is T4, ELK4 (Homo sapiens, UniProt P28324-2 1-405).
T4 sequence: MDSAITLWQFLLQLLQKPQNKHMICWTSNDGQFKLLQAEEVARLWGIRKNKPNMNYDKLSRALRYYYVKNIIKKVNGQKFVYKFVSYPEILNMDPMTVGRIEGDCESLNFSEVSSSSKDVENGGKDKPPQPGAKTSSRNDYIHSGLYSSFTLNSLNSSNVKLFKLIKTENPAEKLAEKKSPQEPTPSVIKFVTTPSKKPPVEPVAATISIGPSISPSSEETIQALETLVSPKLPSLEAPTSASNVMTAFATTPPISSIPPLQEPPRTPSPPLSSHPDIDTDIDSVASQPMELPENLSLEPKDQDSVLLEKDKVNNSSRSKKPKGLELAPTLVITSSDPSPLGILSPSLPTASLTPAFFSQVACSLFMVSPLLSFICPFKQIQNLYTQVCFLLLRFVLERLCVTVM
Summed up:
as §1

The next assay deals with T5, ETV2 (Homo sapiens, UniProt O00321 1-342).
T5 sequence: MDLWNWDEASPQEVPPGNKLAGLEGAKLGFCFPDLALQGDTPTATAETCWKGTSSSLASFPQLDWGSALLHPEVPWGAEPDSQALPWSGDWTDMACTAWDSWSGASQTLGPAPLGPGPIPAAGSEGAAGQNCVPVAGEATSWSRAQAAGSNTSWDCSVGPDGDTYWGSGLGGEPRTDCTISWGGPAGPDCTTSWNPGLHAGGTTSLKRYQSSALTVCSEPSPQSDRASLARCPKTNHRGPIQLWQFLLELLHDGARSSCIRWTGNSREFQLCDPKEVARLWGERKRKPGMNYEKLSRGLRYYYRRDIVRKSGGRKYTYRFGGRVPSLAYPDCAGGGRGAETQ
The essentials:
as §1

The target in the next assay is T6, ELF3 (Homo sapiens, UniProt P78545 1-371).
T6 sequence: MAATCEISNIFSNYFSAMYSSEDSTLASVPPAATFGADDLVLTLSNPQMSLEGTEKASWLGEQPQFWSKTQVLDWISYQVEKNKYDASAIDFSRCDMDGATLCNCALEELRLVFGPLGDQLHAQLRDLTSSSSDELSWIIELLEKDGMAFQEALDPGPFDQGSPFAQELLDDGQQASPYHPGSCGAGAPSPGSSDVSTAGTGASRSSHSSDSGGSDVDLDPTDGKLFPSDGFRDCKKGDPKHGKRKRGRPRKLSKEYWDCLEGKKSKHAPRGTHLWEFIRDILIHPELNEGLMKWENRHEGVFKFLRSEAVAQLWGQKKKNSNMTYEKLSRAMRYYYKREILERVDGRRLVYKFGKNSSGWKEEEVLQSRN
Summed up: as §1

A further assay deals with T7, ERF (Homo sapiens, UniProt P50548 1-548).
T7 sequence: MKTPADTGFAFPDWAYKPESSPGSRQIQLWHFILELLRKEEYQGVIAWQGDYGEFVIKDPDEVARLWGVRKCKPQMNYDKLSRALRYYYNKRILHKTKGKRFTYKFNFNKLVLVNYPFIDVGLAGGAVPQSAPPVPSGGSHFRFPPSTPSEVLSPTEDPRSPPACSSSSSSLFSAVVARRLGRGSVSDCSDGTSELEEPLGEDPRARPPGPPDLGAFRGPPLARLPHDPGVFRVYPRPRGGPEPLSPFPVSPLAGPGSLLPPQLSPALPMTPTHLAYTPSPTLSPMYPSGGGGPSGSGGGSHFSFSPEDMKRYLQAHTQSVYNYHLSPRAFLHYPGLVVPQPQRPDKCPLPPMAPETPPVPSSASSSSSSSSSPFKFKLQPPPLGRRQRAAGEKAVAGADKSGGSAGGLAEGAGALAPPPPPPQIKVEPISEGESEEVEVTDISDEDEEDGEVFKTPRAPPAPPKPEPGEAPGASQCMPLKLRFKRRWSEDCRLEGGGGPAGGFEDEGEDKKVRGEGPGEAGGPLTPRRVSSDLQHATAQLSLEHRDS
The essentials: as §1

The target of the next assay is T8, ETV3L (Homo sapiens, UniProt Q6ZN32 1-361).
T8 sequence: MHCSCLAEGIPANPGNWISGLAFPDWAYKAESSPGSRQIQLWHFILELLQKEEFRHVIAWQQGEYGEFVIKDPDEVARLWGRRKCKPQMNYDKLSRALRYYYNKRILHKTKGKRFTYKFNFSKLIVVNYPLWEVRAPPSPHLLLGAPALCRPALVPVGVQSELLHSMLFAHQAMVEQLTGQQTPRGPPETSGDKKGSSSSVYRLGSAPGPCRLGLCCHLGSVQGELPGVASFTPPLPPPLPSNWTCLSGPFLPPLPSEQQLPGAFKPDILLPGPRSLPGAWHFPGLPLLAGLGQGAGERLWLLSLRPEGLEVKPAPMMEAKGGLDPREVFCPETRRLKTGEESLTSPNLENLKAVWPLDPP
Summed up: as §1

Another assay addresses T9, ETS2 (Homo sapiens, UniProt P15036 1-469).
T9 sequence: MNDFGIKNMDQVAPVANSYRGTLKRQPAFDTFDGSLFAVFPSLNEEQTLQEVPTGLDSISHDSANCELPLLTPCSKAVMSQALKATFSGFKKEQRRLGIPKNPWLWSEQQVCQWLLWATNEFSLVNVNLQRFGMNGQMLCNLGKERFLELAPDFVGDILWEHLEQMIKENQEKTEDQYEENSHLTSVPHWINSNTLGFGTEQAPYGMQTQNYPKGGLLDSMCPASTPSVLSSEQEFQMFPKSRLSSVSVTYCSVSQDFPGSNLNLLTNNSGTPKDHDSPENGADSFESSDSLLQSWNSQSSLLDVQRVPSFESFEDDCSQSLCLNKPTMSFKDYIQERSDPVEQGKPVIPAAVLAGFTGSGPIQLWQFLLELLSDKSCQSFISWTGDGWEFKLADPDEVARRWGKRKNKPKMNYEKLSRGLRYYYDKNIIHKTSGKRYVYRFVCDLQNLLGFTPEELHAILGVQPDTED
Summed up:
as §1

In a further assay the target is T10, ETV7 (Homo sapiens, UniProt Q9Y603 1-341).
T10 sequence: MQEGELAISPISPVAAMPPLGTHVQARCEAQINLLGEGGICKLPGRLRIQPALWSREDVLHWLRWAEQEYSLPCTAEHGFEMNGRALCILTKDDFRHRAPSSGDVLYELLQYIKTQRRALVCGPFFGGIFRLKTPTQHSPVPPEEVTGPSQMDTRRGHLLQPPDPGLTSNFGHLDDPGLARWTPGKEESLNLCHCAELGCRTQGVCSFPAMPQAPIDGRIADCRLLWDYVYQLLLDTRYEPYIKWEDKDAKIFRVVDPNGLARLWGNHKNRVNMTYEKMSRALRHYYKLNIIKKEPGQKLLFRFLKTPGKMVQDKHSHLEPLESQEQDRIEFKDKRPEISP
The essentials:
as §1

For another assay, the target named is ETV6 (Homo sapiens, UniProt P41212 1-452). Summed up: as §1
Sequence of ETV6 (P41212 whole entry): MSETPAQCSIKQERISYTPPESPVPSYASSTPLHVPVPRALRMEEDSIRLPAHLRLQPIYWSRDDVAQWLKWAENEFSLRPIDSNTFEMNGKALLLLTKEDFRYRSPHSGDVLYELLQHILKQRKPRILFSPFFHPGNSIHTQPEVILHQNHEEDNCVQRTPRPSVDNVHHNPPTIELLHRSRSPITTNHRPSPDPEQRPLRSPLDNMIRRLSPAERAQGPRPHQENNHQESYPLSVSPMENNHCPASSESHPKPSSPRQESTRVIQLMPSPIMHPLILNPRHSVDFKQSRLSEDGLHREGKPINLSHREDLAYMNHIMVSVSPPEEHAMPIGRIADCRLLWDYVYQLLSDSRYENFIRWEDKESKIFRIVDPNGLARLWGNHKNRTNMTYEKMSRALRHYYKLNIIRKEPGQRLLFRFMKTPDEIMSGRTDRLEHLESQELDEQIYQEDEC

Sequence of ETV5 (P41161 whole entry): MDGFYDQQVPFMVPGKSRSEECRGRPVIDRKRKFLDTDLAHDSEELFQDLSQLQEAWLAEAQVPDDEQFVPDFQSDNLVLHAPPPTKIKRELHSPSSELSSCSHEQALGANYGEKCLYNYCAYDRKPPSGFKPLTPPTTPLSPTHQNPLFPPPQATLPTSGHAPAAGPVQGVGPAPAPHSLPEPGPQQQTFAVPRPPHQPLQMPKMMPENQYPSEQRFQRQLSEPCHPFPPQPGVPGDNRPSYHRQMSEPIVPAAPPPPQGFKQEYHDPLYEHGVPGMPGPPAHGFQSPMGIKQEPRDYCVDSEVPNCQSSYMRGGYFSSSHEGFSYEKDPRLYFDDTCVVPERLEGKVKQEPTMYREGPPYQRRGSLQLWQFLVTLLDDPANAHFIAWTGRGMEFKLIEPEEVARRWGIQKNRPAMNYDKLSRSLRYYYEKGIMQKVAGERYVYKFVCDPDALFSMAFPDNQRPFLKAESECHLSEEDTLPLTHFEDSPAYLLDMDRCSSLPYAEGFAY
Sequence of ELF1 (P32519 whole entry): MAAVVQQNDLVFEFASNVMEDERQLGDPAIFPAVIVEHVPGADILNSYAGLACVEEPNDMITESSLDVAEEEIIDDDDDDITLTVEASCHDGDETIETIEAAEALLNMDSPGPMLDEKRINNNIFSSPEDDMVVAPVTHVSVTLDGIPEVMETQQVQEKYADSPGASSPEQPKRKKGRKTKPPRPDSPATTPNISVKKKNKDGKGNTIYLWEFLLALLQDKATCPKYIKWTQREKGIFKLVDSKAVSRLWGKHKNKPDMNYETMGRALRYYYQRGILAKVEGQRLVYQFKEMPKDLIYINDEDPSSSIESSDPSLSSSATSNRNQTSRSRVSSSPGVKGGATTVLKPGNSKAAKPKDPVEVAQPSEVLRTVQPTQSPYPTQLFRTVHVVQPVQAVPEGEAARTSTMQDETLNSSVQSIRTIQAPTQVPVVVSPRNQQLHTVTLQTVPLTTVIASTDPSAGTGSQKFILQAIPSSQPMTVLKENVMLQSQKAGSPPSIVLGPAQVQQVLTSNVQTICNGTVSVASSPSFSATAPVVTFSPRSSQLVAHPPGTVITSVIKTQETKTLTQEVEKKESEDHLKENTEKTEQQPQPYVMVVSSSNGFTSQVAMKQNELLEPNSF
Sequence of SPIB (Q01892 whole entry): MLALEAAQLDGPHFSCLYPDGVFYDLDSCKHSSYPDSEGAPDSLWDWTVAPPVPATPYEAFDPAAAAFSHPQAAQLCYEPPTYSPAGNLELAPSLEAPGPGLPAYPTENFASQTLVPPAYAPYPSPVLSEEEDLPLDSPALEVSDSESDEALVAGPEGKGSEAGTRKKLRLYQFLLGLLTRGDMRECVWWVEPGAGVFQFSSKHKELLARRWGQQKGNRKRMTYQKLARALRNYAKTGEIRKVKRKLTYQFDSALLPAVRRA
Sequence of ELF4 (Q99607 whole entry): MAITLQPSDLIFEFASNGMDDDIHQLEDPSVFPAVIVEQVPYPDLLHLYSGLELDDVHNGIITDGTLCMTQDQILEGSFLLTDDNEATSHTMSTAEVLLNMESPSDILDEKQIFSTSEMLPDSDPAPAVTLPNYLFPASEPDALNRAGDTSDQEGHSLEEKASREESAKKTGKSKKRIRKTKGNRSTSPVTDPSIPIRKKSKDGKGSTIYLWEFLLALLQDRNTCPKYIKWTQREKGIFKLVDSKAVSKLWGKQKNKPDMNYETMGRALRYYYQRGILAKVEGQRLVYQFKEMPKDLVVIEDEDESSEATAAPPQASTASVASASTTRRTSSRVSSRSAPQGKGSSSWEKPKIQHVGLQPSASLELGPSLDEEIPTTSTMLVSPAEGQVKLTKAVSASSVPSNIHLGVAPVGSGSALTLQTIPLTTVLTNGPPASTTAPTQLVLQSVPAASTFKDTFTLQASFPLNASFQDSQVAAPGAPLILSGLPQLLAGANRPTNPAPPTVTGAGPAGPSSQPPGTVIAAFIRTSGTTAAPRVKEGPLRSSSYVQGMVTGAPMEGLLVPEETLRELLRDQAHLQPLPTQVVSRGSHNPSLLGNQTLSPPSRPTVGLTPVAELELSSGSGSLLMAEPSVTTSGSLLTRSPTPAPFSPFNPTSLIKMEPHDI

With TCGAAC, the binding signal is 1.01 fold enrichment (6-mer frequency, TF over GST control) with ELK1; 1.02 fold enrichment (6-mer frequency, TF over GST control) with GABPA; 1.09 fold enrichment (6-mer frequency, TF over GST control) with ELF1; 1.07 fold enrichment (6-mer frequency, TF over GST control) with EHF; 1.03 fold enrichment (6-mer frequency, TF over GST control) in the assay with SPIB; 1.01 fold enrichment (6-mer frequency, TF over GST control) with ETV5. Further, the binding signal with ELF4 was 1.01 fold enrichment (6-mer frequency, TF over GST control); in the assay with ELK4, 1.05 fold enrichment (6-mer frequency, TF over GST control); in the assay with ETV2, 1.03 fold enrichment (6-mer frequency, TF over GST control); with ELF3 it was 1.05 fold enrichment (6-mer frequency, TF over GST control); with ERF it was 1.07 fold enrichment (6-mer frequency, TF over GST control); in the assay with ETV3L, 1.07 fold enrichment (6-mer frequency, TF over GST control). Besides, the binding signal with ETS2 was 1.03 fold enrichment (6-mer frequency, TF over GST control); in the assay with ETV7 it was 1.04 fold enrichment (6-mer frequency, TF over GST control); with ETV6, 1 fold enrichment (6-mer frequency, TF over GST control).
